Screening results deposited in PubChem by The Scripps Research Institute Molecular Screening Center.
In the library only some 4.8% were active in any assay of this set; here they are far more common.
ssDAF12 agonist: activators of S. stercoralis DAF-12 nuclear receptor. HEK293 ssDAF-12/GRIP1 lit1-tk-luc reporter, luminescence; % of 3 µM dafachronic acid response. activation, % at 6.8 µM. actives 1% (n = 370,000). AID 652126;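 active = activation above the mean over all tested compounds plus 3 SD, cut at about 0.9% in these data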;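 also: 0% = DMSO-only wells and 100% = 3 µM delta7-dafachronic acid wells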
DAX1 inh-1: inhibitors of DAX1 repression of SF-1 activated StAR promoter; HEK293T StAR-luciferase reporter, SF-1/DAX-1 repression relief; AID 652010; inhibition, % at 6.8 µM; actives 1.1% (n = 370,000);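 active = inhibition above the mean over all tested compounds plus 3 SD, cut at about 3.6% in these data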;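 also: 0% = DAX-1 cells with DMSO and 100% = cells lacking DAX-1 with DMSO; higher inhibition means more luminescence from relief of DAX-1 repression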
SMARCA2 act: activators of SMARCA2 function; activation, % at 9.1 µM; MG213 cells, MMTV-luciferase reporter, dexamethasone, overnight; actives 1% (n = 370,000); in the data active = activation above about 7.8%;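 also: 0% = vehicle wells and 100% = reference activator wells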
hcDAF-12 act: H. contortus DAF-12 activation, primary screen | activation, % at 6.8 µM | AID 652067 | actives 1.4% (n = 370,000) | HEK293 hcDAF-12 lit1-tk-luc reporter, luminescence; 0% DMSO, 100% Δ7-dafachronic acid;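 active = activation above the mean of all tested compounds plus 3 SD, cut at about 5.5% in these data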;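 also: 100% = response to 3 µM Δ7-dafachronic acid high control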
hgDAF-12 ag: hgDAF-12 agonism, primary luciferase screen; activation, % at 6.8 µM; AID 687014; HEK293 GAL4-hgDAF12 UAS-luciferase reporter, agonist luminescence; normalized to butyrate control; actives 1.8% (n = 370,000);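 active = activation above a cutoff set at the mean of all screened compounds plus 3 SD, cut at about 10% in these data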;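 also: 0% = DMSO wells and 100% = sodium butyrate wells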
DAX1 inh-2: NR0B1 (DAX1) inhibition; HEK293 Gal4-DAX1 luciferase reporter, luminescence; inhibition, % at 6.75 µM; AID 504766; P51843; actives 0.99% (n = 340,000);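 active = inhibition above the mean over all tested compounds plus 3 SD, cut at about 4.2% in these data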;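 also: 0% = DAX1-transfected cells with DMSO and 100% = empty-vector control cells with DMSO; inhibition shows as a rise in luminescence from relieved DAX1 repression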
Target sequence (P51843 207-470 limits assumed): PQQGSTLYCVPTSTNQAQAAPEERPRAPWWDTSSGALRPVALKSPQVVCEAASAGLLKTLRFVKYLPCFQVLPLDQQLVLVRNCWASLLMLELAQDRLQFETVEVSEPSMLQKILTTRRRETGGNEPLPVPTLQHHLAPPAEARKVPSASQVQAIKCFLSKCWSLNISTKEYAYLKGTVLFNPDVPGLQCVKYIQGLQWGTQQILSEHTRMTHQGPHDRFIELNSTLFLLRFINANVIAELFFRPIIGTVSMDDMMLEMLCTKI
DAX1 conf: NR0B1 (human) inhibition, confirmation. shares compounds with DAX1 inh-1. inhibition, % at 6.8 µM. HEK293T StAR-promoter luciferase reporter, SF-1/DAX-1 repression. actives 87% (n = 2,400);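 active = inhibition above the average of every tested compound plus 3 SD, cut at about 3.8% in these data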;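 also: 0% = DAX-1 cells with DMSO and 100% = no DAX-1 control cells with DMSO; active compounds raise luminescence by relieving repression of the StAR reporter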
Target sequence (P51843 whole entry, looked up): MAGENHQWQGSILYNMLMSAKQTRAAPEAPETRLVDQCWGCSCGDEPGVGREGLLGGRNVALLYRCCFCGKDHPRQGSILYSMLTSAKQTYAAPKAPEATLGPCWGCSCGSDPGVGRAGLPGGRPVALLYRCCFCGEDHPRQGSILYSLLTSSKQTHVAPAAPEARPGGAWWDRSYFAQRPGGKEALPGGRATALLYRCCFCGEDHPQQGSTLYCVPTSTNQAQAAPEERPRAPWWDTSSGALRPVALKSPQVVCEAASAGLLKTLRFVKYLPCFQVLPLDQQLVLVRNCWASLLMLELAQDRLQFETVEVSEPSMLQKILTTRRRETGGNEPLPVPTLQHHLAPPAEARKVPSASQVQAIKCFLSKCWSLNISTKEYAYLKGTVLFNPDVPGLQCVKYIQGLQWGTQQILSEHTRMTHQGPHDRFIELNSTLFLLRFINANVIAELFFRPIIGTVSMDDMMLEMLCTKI
SF1 AF2mut Luc: counter-screen for DAX1 inhibitors: nonselective inhibitors with SF-1 AF2 mutant. shares compounds with DAX1 inh-1. HEK293 StAR-luciferase, luminescence. inhibition, % at 6.8 µM. actives 78% (n = 2,400). AID 652136;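 active = inhibition above the mean of all tested compounds plus 3 SD, cut at about 3% in these data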;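 also: 0% = DAX-1 transfected cells with DMSO and 100% = cells without DAX-1 with DMSO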
LXRb hcDAF ctr: activates human LXR-beta, counter-screen for hcDAF-12 agonists; shares compounds with hcDAF-12 act; HEK293 Gal4-LXR tk-luc reporter, luminescence, 24 h; normalized: DMSO 0%, positive control 100%; activation, % at 6.8 µM; 3,400 tested, under 10 active;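 active = mean percent activation of the reporter above a cutoff set as the average over tested compounds plus their standard deviation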
hcDAF12 ag: confirmation of H. contortus DAF-12 agonists; shares compounds with hcDAF-12 act; HEK293 hcDAF-12 lit1-tk-luc reporter, luminescence; % of Δ7-dafachronic acid response; activation, % at 6.8 µM; actives 61% (n = 3,400); AID 743032;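 active = mean activation across triplicate tests above the threshold derived from the earlier primary screen, cut at about 5.5% in these data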;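 also: 0% = DMSO only wells and 100% = 3 µM Δ7-dafachronic acid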
hgDAF12 ag: confirmation of H. glycines DAF-12 agonists; actives 80% (n = 3,300); shares compounds with hgDAF-12 ag; activation, % at 6.8 µM; AID 743050; HEK293 GAL4-hgDAF12 luciferase reporter, agonist mode; percent of butyrate response;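 active = mean activation over triplicate wells above the hit cutoff derived from the earlier primary screen, cut at about 11% in these data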;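 also: 0% = DMSO low control and 100% = 2 mM sodium butyrate high control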
LXR ag 2: counter-screen for DAF-12 agonists: agonists of human LXR-beta; shares compounds with hgDAF-12 ag; HEK293 Gal4-LXR luciferase reporter, 24 h; activation, % at 6.8 µM; 3,300 tested, under 10 active; AID 743051;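 active = mean activation of the triplicate above a set limit carried over from the primary screen, none filed active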
* marks the source's active call; other numbers are inactive results.

CC(C)c1cc(C(=O)Nc2cccc(Cl)c2)no1 was read as ssDAF12 agonist 1, DAX1 inh-1 4.6*, SMARCA2 act 3, hcDAF-12 act 7.8*, hgDAF-12 ag 19*, DAX1 inh-2 1, DAX1 conf 16*, SF1 AF2mut Luc 9.3*, LXRb hcDAF ctr 2, hcDAF12 ag 5.8*, hgDAF12 ag 19* and LXR ag 2 1.
For Clc1ccc([C@H]2OC[C@@]3(CNCc4ccccc4)CS[C@H](c4ccc(Cl)cc4)N23)cc1 the results were ssDAF12 agonist -2, hcDAF-12 act -1 and hgDAF-12 ag -1.
For C[C@H](O)[C@@H]1C(=O)N2CCc3c([nH]c4cccc(-c5ccccc5)c34)[C@@H]2C[C@@H]1N(C)C(=O)Nc1ccccc1 the results were ssDAF12 agonist -1, DAX1 inh-1 1, SMARCA2 act -4, hcDAF-12 act 0 and hgDAF-12 ag -2.
For Cc1cc(/C=C\c2ccccc2)nc2ccccc12 the results were ssDAF12 agonist 1, DAX1 inh-1 6.0*, SMARCA2 act 4, hcDAF-12 act 10*, hgDAF-12 ag 15*, DAX1 inh-2 5.6*, DAX1 conf 6.4*, SF1 AF2mut Luc 4.1*, LXRb hcDAF ctr 1, hcDAF12 ag 8.6*, hgDAF12 ag 17* and LXR ag 2 0.
Cc1ccc(-n2nc3c(c2NC(=O)c2ccco2)CS(=O)(=O)C3)cc1 was read as ssDAF12 agonist -1, DAX1 inh-1 -1, SMARCA2 act -1, hcDAF-12 act 2, hgDAF-12 ag -2 and DAX1 inh-2 0.
`CC(=O)c1ccc(NC(=O)NC2CCCCCCC2)cc1` gave ssDAF12 agonist 0, DAX1 inh-1 12*, SMARCA2 act 3, hcDAF-12 act 5, hgDAF-12 ag 14*, DAX1 inh-2 2, DAX1 conf 13*, SF1 AF2mut Luc 7.4*, hgDAF12 ag 16* and LXR ag 2 1.
CCNC(=S)NNC(=O)c1cc(-c2ccc(OCC)cc2)nc2ccccc12 was read as ssDAF12 agonist 1.3*, DAX1 inh-1 7.7*, SMARCA2 act 7, hcDAF-12 act 9.0*, hgDAF-12 ag 16*, DAX1 inh-2 -5, DAX1 conf 17*, SF1 AF2mut Luc 8.6*, LXRb hcDAF ctr 2, hcDAF12 ag 12*, hgDAF12 ag 25* and LXR ag 2 1.
Screening O=C(OCC(=O)N1CCN(c2ccccc2)CC1)c1ccccc1[N+](=O)[O-] returned ssDAF12 agonist 0, DAX1 inh-1 6.2*, SMARCA2 act 6, hcDAF-12 act 4, hgDAF-12 ag 15*, DAX1 inh-2 3, DAX1 conf 9.4*, SF1 AF2mut Luc 3.6*, hgDAF12 ag 10 and LXR ag 2 1.
For O=C(Nc1nc(-c2ccc3c(c2)OCCO3)cs1)c1ccco1 the results were ssDAF12 agonist 1, DAX1 inh-1 12*, SMARCA2 act 4, hcDAF-12 act 10.0*, hgDAF-12 ag 14*, DAX1 inh-2 1, DAX1 conf 11*, SF1 AF2mut Luc 7.0*, LXRb hcDAF ctr 1, hcDAF12 ag 4, hgDAF12 ag 17* and LXR ag 2 1.
For COc1cc2c(cc1NC(=O)CSc1nnc(-c3ccccc3C)n1Cc1ccco1)oc1ccccc12 the results were ssDAF12 agonist -1, DAX1 inh-1 -2, SMARCA2 act -5, hcDAF-12 act 0 and hgDAF-12 ag 3.
For Cc1nc2ccccc2n1Cc1ccc(Br)cc1 the results were ssDAF12 agonist -3, DAX1 inh-1 -1, SMARCA2 act -6, hcDAF-12 act -5, hgDAF-12 ag -7 and DAX1 inh-2 -6.
For Cc1nc(-c2ccccc2)sc1-c1ccnn1C the results were ssDAF12 agonist 1, DAX1 inh-1 6.2*, SMARCA2 act 5, hcDAF-12 act 8.8*, hgDAF-12 ag 16*, DAX1 inh-2 4, DAX1 conf 15*, SF1 AF2mut Luc 7.9*, LXRb hcDAF ctr 1, hcDAF12 ag 5.8*, hgDAF12 ag 18* and LXR ag 2 1.
Screening CCCCCN1CCCCC(NC(=O)c2cccc(C(F)(F)F)c2)C1=O (configuration not stated) returned ssDAF12 agonist -1, DAX1 inh-1 0, SMARCA2 act 0, hcDAF-12 act -2 and hgDAF-12 ag 1.
`O=C(Nc1ccc(Cl)cc1)c1ccc(Br)cc1F` gave ssDAF12 agonist 1, DAX1 inh-1 7.5*, SMARCA2 act 2, hcDAF-12 act 9.6*, hgDAF-12 ag 18*, DAX1 inh-2 4, DAX1 conf 11*, SF1 AF2mut Luc 7.5*, LXRb hcDAF ctr 1, hcDAF12 ag 6, hgDAF12 ag 20* and LXR ag 2 1.
CNc1nc(N2CCc3ccccc32)ncc1F was read as ssDAF12 agonist 1, DAX1 inh-1 5.1*, SMARCA2 act 3, hcDAF-12 act 5.8*, hgDAF-12 ag 15*, DAX1 inh-2 4, DAX1 conf 11*, SF1 AF2mut Luc 5.0*, hgDAF12 ag 15* and LXR ag 2 1.
For COc1ccc2nc(/N=C\N(C)C)sc2c1 the results were ssDAF12 agonist 0, DAX1 inh-1 1, SMARCA2 act 1, hcDAF-12 act 4, hgDAF-12 ag 3 and DAX1 inh-2 1.
COc1ccc(N/C(C)=C/C(=O)c2ccccc2)cc1 was read as ssDAF12 agonist 0, DAX1 inh-1 1, SMARCA2 act -1, hcDAF-12 act 1, hgDAF-12 ag -1 and DAX1 inh-2 0.
`COc1ccc(CCOC(=O)c2ccc(NC(=O)CC#N)cc2)cc1` gave ssDAF12 agonist -1, DAX1 inh-1 0, SMARCA2 act 1, hcDAF-12 act -2, hgDAF-12 ag -2 and DAX1 inh-2 1.
